# The list is not random: actives were taken first. Their share in the collection is about 19%.
# DT40 TDP1 no CPT: qHTS for Inhibitors of human tyrosyl-DNA phosphodiesterase 1 (TDP1): qHTS in cells in absence of CPT. DT40 Tdp1-/- hTDP1 cells, no CPT, ATP luminescence, 48 h. Potency, µM (series often up to 46.2 µM), inactives show at the top dose activity change, negative = growth inhibition, usual class: inhibitors. 420,000 tested, 15% active; note: potency is the fitted concentration of half-maximal effect; % is set by controls: 0 for no effect and ±100 for the full control effect; nearly all actives have a fitted effect of over 55% in size
#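 Camptothecin absent (DMSO only). Human TDP1-complemented DT40 knockout cells, 400 cells/well, 37 °C for minimum 48 hr; ATP measured via CellTiter-Glo, 30 min dark incubation, luminescence.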
# MCF10A rerep: induces DNA re-replication in MCF 10a normal breast cells. MCF 10A DNA re-replication, Hoechst nuclear intensity, 48 h. Potency, µM (top dose mostly 46.1 µM), inactives show at the top dose activity, positive = re-replication, actives largely listed as activators. 350,000 tested, 2.9% active. AID 624296; note: potency is the fitted concentration of half-maximal effect; % of control where 0% means no effect; nearly all actives have a fitted effect of over 50% in size
# SW480 rereplic: inducers of DNA re-replication in SW480 colon cancer cells; Potency, µM (titrated, usually from 46.1 µM), inactives show top-dose re-replication activation, hits mostly activators; AID 624297; 340,000 tested, 1.8% active; SW480 DNA re-replication, Hoechst DNA content imaging, 48 h; note: potency is the fitted concentration of half-maximal effect; % of control where 0% means no effect; nearly all actives have a fitted effect of over 55% in size
#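 Image-based read-out: total Hoechst fluorescence of nuclei (405 nm excitation, 500-530 nm emission), with hits raising the fraction of high-intensity nuclei. SW480 colon cells incubated 48 hr with compounds at 37 C.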
# DT40 TDP1 CPT: DT40-hTDP1 cell growth loss with CPT. chicken DT40 Tdp1-/-;hTDP1 cells + 20 nM CPT, ATP luminescence, 48 h. Potency, µM (doses to about 46.2 µM), for inactives: top-dose activity change, negative = growth inhibition, actives largely listed as inhibitors. 420,000 tested, 12% active. AID 686979; note: potency is the fitted concentration of half-maximal effect; % is set by controls: 0 for no effect and ±100 for the full control effect; nearly all actives have a fitted effect of over 55% in size
#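 Cell growth measured by CellTiter-Glo luminescence after a minimum 48 h, 37 C compound exposure with 20 nM CPT in Tdp1-knockout DT40 cells stably expressing hTDP1, seeded 400/well; qHTS titration format.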
# BCR signal inh: blocks chronic active B-cell receptor signaling | ABC-DLBCL IkBa-CBG/CBR reporter, luminescence ratio, 4 h | 340,000 tested, 0.05% active | Potency, µM (top dose mostly 46.1 µM), for the others: top-dose activity change, negative = inhibition, most hits filed as inhibitors; active = well fitted inhibition curve with a large enough effect in the signal ratio, with a control signal flat, not every such curve was filed as active; inconclusive = small, poorly fitted or top-dose-only effect, or effect the other way, or a change in a side signal; the % refers to the signal ratio;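 note: potency is the fitted concentration of half-maximal effect; plate controls were basal doxycycline-induced cells for no effect and cells given 10 µM MG132 for full effect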
#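 Compounds up to 46 uM were incubated four hours with TMD8 cells whose green CBG68 luciferase is fused to IkappaBalpha; red CBR luminescence normalised the signal, and concentration-effect curves were fitted to fusion, red and ratio data.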
# IL-1B inflam inh: blocks inflammasome-driven IL-1 beta release; THP-1 LPS/ATP IL-1B secretion, AlphaLISA, 16 h; stronger effect = lower value; activity change, % at 57.5 µM; 360,000 tested, 4.7% active; AID 743279; in the data active = activity change below about -50%; inconclusive = mostly about -30% to -49%; note: % is set by controls: 0 for no effect and ±100 for the full control effect
#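 THP-1 cells pretreated 1 hr with compounds (up to 57.5 uM final), then stimulated with LPS (250 ng/mL final) plus ATP (1.25 mM final); secreted IL-1B measured by AlphaLISA after 16 hr, decreased signal indicating inhibition.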
# The depositor's hits bear a star; ? = inconclusive; . = no result shown; ! = not active in a repeat. Unless noted, calls come from the whole dose curve; as a rule, active = well fitted curve in the direction sought with a large enough effect; inconclusive = small, poorly fitted or top-dose-only effect, or another doubt; inactive = no such curve, though single readings can be large; an effect the other way counts as inactive or inconclusive.
SMILES,DT40 TDP1 no CPT,MCF10A rerep,SW480 rereplic,DT40 TDP1 CPT,BCR signal inh,IL-1B inflam inh
COc1ccc(CN2CCN(Cc3ccccc3)C(CCO)C2)cc1OC (centres undefined),-13%,5%,-2%,-30%,5%,-6
Cn1c(=O)c2c(SCC(=O)N3CCCC3)nc(CC(C)(C)C)nc2n(C)c1=O,?,-1%,-4%,?,-11%,37
O=C(c1ccc2[nH]c(=O)c(=O)[nH]c2c1)N1CCc2ccccc2C1,-5%,1%,-15%,-1%,-5%,29
O=C(Cc1cc(=O)[nH][nH]1)N/N=C/c1c(Cl)cccc1Cl,-7%,?,7%,-7%,3%,-100*!
CC(=O)Nc1ccc(S(=O)(=O)Nc2cc(C)cn(Cc3ccccc3)c2=O)cc1,7.3µM*,-4%,-2%,?,-8%,-2
CCc1c(C)nc2ncnn2c1NCCc1ccc(OC)c(OC)c1,13µM*,-7%,-2%,15µM*,3%,15
COc1cc(=O)n2c(c1C(=O)N(C)Cc1cscn1)CCN(Cc1ccc3c(c1)OCCO3)CC2,9%,.,.,20%,.,.
Cc1onc(-c2ccccc2)c1C(=O)Nc1nnc(CC(C)C)s1,-13%,1%,-3%,-3%,-23%,23
COCc1cc(C)nc2sc(C(=O)Nc3ccccc3F)c(N)c12,?,6.5µM*,12µM*,-9%,-1%,0
COCC(=O)Nc1cccc(-c2ccc3nncn3n2)c1,17%,0%,-19%,-14%,0%,-4
COc1ccc(OC)c(C(C)NC(=O)Nc2cccc(C(C)=O)c2)c1 (centres undefined),-12%,2%,-1%,-11%,?,-6
COc1cc(Nc2ncc3c(n2)CCN(Cc2cc(Br)cs2)C3)cc(OC)c1,23µM*,.,.,16µM*,.,.
CCC(C(=O)Nc1ccc2c(c1)OCCO2)n1c(=O)[nH]c2ccccc2c1=O (centres undefined),-1%,-1%,?,-13%,3%,19
Cn1cccc1C(=O)N1CCC2(CCCN(C(=O)Nc3cccc(C#N)c3)C2)CC1,-23%,.,.,-4%,.,.
Cc1ccc(N2CCN(/N=C/c3ccncc3)CC2)cc1,18µM*,11%,10%,21µM*,0%,3
O=C(NCc1ccc2c(c1)OCO2)C1CC(=O)N(c2ccc(Cl)cc2)C1 (centres undefined),-13%,11%,-7%,10%,1%,19
c1ccc(Cn2nnc3c(N4CCc5ccccc5C4)ncnc32)cc1,?,?,4%,-12%,?,-11
O=S1(=O)N[C@@H](Cc2ccccc2)COc2cccc(N3CCN(Cc4ccccc4F)CC3)c21,18µM*,.,.,?,.,15
Cc1ccc(-n2c(SCC(=O)N3CCCc4ccccc43)nnc2-c2cccnc2)c(C)c1,23µM*,4%,-9%,?,1%,20
CCc1ccccc1Oc1nc2cc(-c3cccc(OC)c3)sc2c(=O)n1C,-55%,.,.,?,.,-16
COc1ccc2nc(N3CCCC(C(=O)NCCc4ccc(OC)c(OC)c4)C3)sc2c1 (centres undefined),13µM*,9%,-3%,?,-9%,-1
COc1ccc(NC(=O)CN(C)CC(=O)NC(=O)NC2CCCCC2)cc1,?,0%,-1%,-28%,0%,5
